{"source": "PubChem BioAssay (Tox21)", "experiment": "p53 small molecule agonists, cell-based qHTS assay: qHTS cell viability counter screen (AID 1963581); also: nearly all actives have a fitted effect of over 45% in size", "procedure,_shortened": "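HCT-116 p53RE-bla cells, 4,000/well, plated 5 h before compound pin transfer; 16 h at 37 C; bla substrate 2 h RT; then CellTiter-Glo, 30 min RT, luminescence.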", "note": "Results filed as inconclusive are left out. Where a call stands in place of a potency, no number is given. A number with no mark means an inactive call. Active and inactive are the calls of the source. Calls follow the shape of the full dose curve.", "data": [{"smiles": "O=C(O)c1cc(Cl)cc([N+](=O)[O-])c1Cl", "values": [{"measurement": "Potency", "value": "inactive"}]}, {"smiles": "CCCCCCOC(=O)CCC", "values": [{"measurement": "Potency", "value": "inactive"}]}, {"smiles": "O=P(O)(O)Oc1ccccc1", "values": [{"measurement": "Potency", "value": "inactive"}]}, {"smiles": "NS(=O)(=O)c1ccc(Cl)c(S(N)(=O)=O)c1", "values": [{"measurement": "Potency", "value": "inactive"}]}, {"smiles": "C=CC(C)(C)O", "values": [{"measurement": "Potency", "value": "inactive"}]}, {"smiles": "COc1cc(C)ccc1C(C)C", "values": [{"measurement": "Potency", "value": "inactive"}]}, {"smiles": "C1OCOCO1", "values": [{"measurement": "Potency", "value": "inactive"}]}, {"smiles": "COC(=O)c1cc(C(=O)OC)cc(S(=O)(=O)O)c1", "values": [{"measurement": "Potency", "value": "inactive"}]}, {"smiles": "C=C(C)CCCC", "values": [{"measurement": "Potency", "value": "inactive"}]}, {"smiles": "CCOC(C)=O", "values": [{"measurement": "Potency", "value": "inactive"}]}, {"smiles": "COCCC(=O)OC", "values": [{"measurement": "Potency", "value": "inactive"}]}, {"smiles": "O=S(O)(O)=S", "values": [{"measurement": "activity change, negative = cytotoxicity", "value": "-0.464% [at 5.99 µM]"}]}, {"smiles": "CNCc1ccccc1", "values": [{"measurement": "Potency", "value": "inactive"}]}, {"smiles": "C=CC(=C)CC/C=C(\\C)CCC=C(C)C", "values": [{"measurement": "activity change, negative = cytotoxicity", "value": "2.84% [at 13.5 µM]"}]}, {"smiles": "O=C(NCCCN1CCOCC1)c1ccc(Cl)cc1", "values": [{"measurement": "Potency", "value": "inactive"}]}, {"smiles": "Cc1ccc(C=O)s1", "values": [{"measurement": "Potency", "value": "inactive"}]}, {"smiles": "COc1cc2c(cc1OC)CN(C(=O)[C@H](C)N[C@@H](CCc1ccccc1)C(=O)O)[C@H](C(=O)O)C2", "values": [{"measurement": "Potency", "value": "inactive"}]}, {"smiles": "OCCN(CCO)c1ccccc1", "values": [{"measurement": "Potency", "value": "inactive"}]}, {"smiles": "c1cnc2c(n1)CCCC2", "values": [{"measurement": "Potency", "value": "inactive"}]}, {"smiles": "O=C(O)c1snc(Cl)c1Cl", "values": [{"measurement": "Potency", "value": "inactive"}]}, {"smiles": "CCCCN1C=CN(C)C1", "values": [{"measurement": "activity change, negative = cytotoxicity", "value": "-5.52% [at 13.5 µM]"}]}, {"smiles": "CC1CC(C)C(=O)C1=O", "note": "(centres undefined)", "values": [{"measurement": "Potency", "value": "inactive"}]}, {"smiles": "CC(C)(C)OC(=O)c1ccccc1C(=O)O", "values": [{"measurement": "Potency", "value": "inactive"}]}, {"smiles": "O=C(O)c1cccc(C(=O)O)n1", "values": [{"measurement": "Potency", "value": "inactive"}]}, {"smiles": "CCC(=O)O[C@]1(C(=O)COC)[C@@H](C)C[C@H]2[C@@H]3CCC4=CC(=O)C=C[C@]4(C)C3(F)[C@@H](O)C[C@@]21C", "note": "(some centres undefined)", "values": [{"measurement": "Potency", "value": "inactive"}]}, {"smiles": "CCCCCCCCCC#N", "values": [{"measurement": "Potency", "value": "inactive"}]}, {"smiles": "O=S(=O)(Cl)c1c(Cl)cccc1Cl", "values": [{"measurement": "Potency", "value": "inactive"}]}, {"smiles": "Cc1ccc(N(CC2=NCCN2)c2cccc(O)c2)cc1", "values": [{"measurement": "Potency", "value": "inactive"}]}, {"smiles": "CCCC(=O)OC(=O)CCC", "values": [{"measurement": "Potency", "value": "inactive"}]}]}
